Lassa entry inh – blocks Lassa virus binding to or entry into cells; Lassa virus pseudotype entry inhibition, cell reporter; Potency, µM (highest dose often 37.9 µM), for inactives: at the highest dose activity change, negative = inhibition, actives largely listed as inhibitors; 1.2% of 300,000 active; calls by dose curve; tested in HEK293 cells; also: nearly all actives have a fitted effect of over 50% in size
Marburg entry inh – inhibitors of Marburg virus binding or cell entry; Marburg virus pseudotyped entry inhibition, cell reporter; Potency, µM (doses to about 37.8 µM), inactives show top-dose activity change, negative = inhibition, actives largely listed as inhibitors; 1.8% of 300,000 active; AID 540276; calls by dose curve; tested in HEK293 cells
RE007 growth inh – less growth of the S. pombe RE007 Vpr strain; AID 651644; 0.21% of 360,000 active; S. pombe RE007 Vpr strain, BacTiter-Glo ATP luminescence, 24 h; Potency, µM (titrated, usually from 92.2 µM), inactives show top-dose activity change, negative = less growth, actives largely listed as inhibitors; active = well fitted falling curve with a large enough effect; inconclusive = small, poorly fitted or top-dose-only effect; inactive = no such curve, though single readings can be large or run the other way; also: nearly all actives have a fitted effect of over 50% in size
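Fission yeast RE007 carrying one integrated HIV-1 vpr copy, seeded at OD 0.01 in PMG+AL medium with 23 nL pinned compound. Grown 24 h at 30 degrees; viability read by BacTiter-Glo luminescence after 5 min.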
Sm TGR inh – blocks Schistosoma mansoni thioredoxin glutathione reductase | Q962Y6 | purified TGR, DTNB reduction, TNB absorbance 405 nm | Potency, µM (titrated, usually from 114 µM), for inactives: at the top dose activity change, negative = inhibition, most hits filed as inhibitors | 3% of 360,000 active; also: nearly all actives have a fitted effect of over 60% in size
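TGR 20 nM + NADPH 100 uM (dispensed conc.), cpd preinc 15 min RT; start with NADPH (500 uM addition) then DTNB (15 mM addition). Kinetic TNB absorbance, 405 nm filter. Four-parameter Hill fit across titration.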
FMDV antiviral – blocks foot and mouth disease virus; FMDV antiviral cell-based qHTS; 1.2% of 410,000 active; Potency, µM (titrated, usually from 57.9 µM), for inactives: at the highest dose activity change, negative = inhibition, usual class: inhibitors; calls by dose curve; tested in HEK293T cells; also: read-out not given here; nearly all actives have a fitted effect of over 45% in size
HCV inhibitor – inhibitors of hepatitis C virus infection; Huh7.5.1 HCVcc-Cre infection, luciferase reporter, 44 h; 3.4% of 340,000 active; Potency, µM (top dose mostly 41.8 µM), for the others: top-dose activity change, negative = inhibition, usual class: inhibitors
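Cells (1,000/well) were plated 4 h before compound, then infected with HCVcc-Cre virus (~0.5 moi). After 44 h further culture, infection was read as luciferase luminescence following a 15 min substrate incubation at room temperature.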
* = called active by the depositor; ? = inconclusive; · = no result shown; [ ] = dose if it differs, or a comment. Hits are enriched below; roughly 7.2% of the tested compounds scored in any of these assays. Unless noted, calls follow the shape of the dose curve; as a rule, active = well fitted curve in the direction sought with a large enough effect; inconclusive = small, poorly fitted or top-dose-only effect, or another doubt; inactive = no such curve, though single readings can be large; an effect the other way counts as inactive or inconclusive. % is scaled to controls: 0 for no effect and ±100 for the full control effect; potency is read from the fitted curve at half-maximal effect.

SMILES	Lassa entry inh	Marburg entry inh	RE007 growth inh	Sm TGR inh	FMDV antiviral	HCV inhibitor
Cc1ccc(C)c(Oc2cc(NC(=O)CCCn3nc(C)c([N+](=O)[O-])c3C)cc([N+](=O)[O-])c2)c1	?	?	-4%	0%	0%	13µM*
O=C(COC(=O)/C=C/c1ccco1)NCc1ccc2c(c1)OCO2	8%	25%[46.1 µM]	13%	35µM*	6%	22%
COc1ccc(-c2nn(-c3ccccc3)cc2/C=N/NC(N)=S)cc1OC	?	?	-1%	-3%	-16%	11µM*
Cc1cc(C)n(-c2nc(SCC(=O)O)c3c4c(sc3n2)CCCC4)n1	·	·	·	-6%	·	·
CC(C)Cc1nn2c(=O)cc(COC(=O)c3cccc(NC(=O)c4cccs4)c3)nc2s1	12%[46.1 µM]	·	·	4%	-1%	·
CC(C)CON=C1C[C@@H](O)[C@@H](O)[C@@H]2[C@H]3C(=O)N(C[C@@H]4CCCO4)C(=O)[C@@H]3CC[C@@H]12	·	10%[14.2 µM]	·	·	·	·
Cc1cccn2c(=O)c(/C=C(\C#N)C(=O)NC3CCS(=O)(=O)C3)c(Oc3ccc(F)cc3)nc12 (stereo unspecified)	-1%[46.1 µM]	?	-23%	-29%	28µM*	-1%
CCOC(=O)c1ccc(N2C(=O)CC(Sc3nc(C)cc(C)n3)C2=O)cc1 (stereo unspecified)	·	·	7%	-19%	17%	12%
O=C(O)c1cccc(-n2cccc2/C=C/[N+](=O)[O-])c1	·	·	-11%	4.5µM*	-6%	7%
O=C(Nc1ccc(N2CCCC2)c(Cl)c1)c1ccc2c(c1)OCCO2	?	?	-8%	·	-24%	?
COc1ccc(Cn2c(-c3ccco3)nc3c(c(=O)c4ccccc4n3C)c2=O)cc1	·	·	11%	50µM*	4%	?
CCCCN(CCCNC(=O)Cn1nc(CC)n2c(cc3sc(C)cc32)c1=O)Cc1ccccc1	·	·	3%	-20%	-8%	8.9µM*
COc1ccc2cc(CN(C(=O)c3cc(C)nn3C)C3CC3)c(-c3ccc(Cl)cc3)nc2c1	·	·	·	·	-19%	·
CN1CCN(C(=O)c2ccc3c(c2)NC(=O)/C(=C/c2ccccc2)S3)CC1	·	·	-11%	7%	-10%	11µM*
CCCOc1ccc(Br)cc1/C=N/O	-3%	?	-25%	4%	-8%	10µM*
O=C(CCCN1C(=O)/C(=C\c2cccc(Br)c2)SC1=S)Nc1cccnc1	?	4.5µM*	-8%	-11%	-25%	?
O=C(Nc1cc(C(F)(F)F)ccc1N1CCCCC1)C1=COCCO1	·	·	5%	·	?	·
O=C(CCl)c1ccc(Cc2ncc(C(F)(F)F)cc2Cl)s1	-26%	1%[46.1 µM]	5%	8.9µM*	25µM*	-20%
CCOc1ccc(OCc2ccc(C(=O)NCc3ccncc3)o2)cc1	22%	0%	13%	-1%	·	7.1µM*
O=C(Nc1ccccc1C(=O)NCCCN1CCOCC1)c1ccc(F)cc1	·	·	-4%	89µM*	1%	14%
C#CCOCCOCCOCCNc1nc(N2CCN(C(=O)CCCCCCCCCCNC(=O)Cn3cc(CCCCCN)nn3)CC2)nc(N2CCN(C(=O)CCCCCCCCCCNC(=O)[C@@H](CCC(=O)O)n3cc(CCCCCN)nn3)CC2)n1	·	·	13%	50µM*	-14%	-7%
COc1cccc(-c2nc(-c3ccc4c(c3)NC(=O)CO4)cs2)c1	13%	?	-20%	?	-15%	14µM*
CC1Sc2ccc(S(=O)(=O)N3CCC(C(=O)Nc4ccc(Cl)cc4)CC3)cc2NC1=O (stereo unspecified)	·	·	0%	-6%	14µM*	?
COC(=O)c1c(-c2cccs2)csc1NC(=O)COc1c(C)ccc(C)c1C	3%[46.1 µM]	?	·	5%	-25%	·
O=C(O)c1cccc(-n2cccc2/C=C\[N+](=O)[O-])c1	18%	8%[46.1 µM]	8%	?	-6%	-15%
SMILES	Lassa entry inh	Marburg entry inh	RE007 growth inh	Sm TGR inh	FMDV antiviral	HCV inhibitor
CC(=O)c1ccc(NC(=O)COCc2cc(-c3ccc(F)cc3)on2)cc1	15%[46.1 µM]	·	·	2%	-13%	·
OC1(c2cccnc2)CCN(Cc2ccc3c(c2)CN(Cc2ccc(F)c(F)c2)CCO3)CC1	·	·	·	·	-23%	·
O=C(Nc1cccc(F)c1)N1CCCC2(CCN(S(=O)(=O)c3ccccc3)CC2)C1	·	·	·	·	-3%	·
Cc1ccc(-n2ncc(C(=O)N3CCN(c4ccccc4F)CC3)c2C2CCN(C(=O)OC(C)(C)C)CC2)cc1C	?	·	·	-8%	-1%	·
COc1ccc2c(c1)c(CC(=O)OCC(=O)N(C)C)c(C)n2C(=O)c1ccc(Cl)cc1	?	25µM*	7%	-7%	12%	10%
CCOC(=O)NNC1CC(=O)N(c2ccc(OC)cc2)C1=O (stereo unspecified)	3%	-29%	-1%	0%	10%	15%
CC(=O)c1ccc(NC(=O)Cn2c(=O)nc(-c3ccccc3)c3cc(Cl)ccc32)cc1	10%[46.1 µM]	·	·	-9%	27%	·
N#Cc1ccccc1N1CCN(C(=O)c2ccc(NC(=O)c3ccc(Br)o3)cc2)CC1	·	·	2%	28µM*	-11%	7%
Cc1c(Cl)cccc1NC(=O)Cn1cc2c(n1)CCCC2	-1%[46.1 µM]	-13%[46.1 µM]	·	-12%	3%	·
Cc1ccc(Sc2ccc(NC(=O)CCl)cc2)c(C)c1	?	-21%	-23%	?	32µM*	?
COc1ccc(N2C(=O)CC(Sc3nc(C)cc(C)c3C#N)C2=O)cc1 (stereo unspecified)	5%	10%	-12%	?	·	11%
C#CCCCO/N=C1\C[C@@H](O)[C@@H](O)[C@@H]2[C@@H]3C(=O)N(Cc4ccc5c(c4)OCO5)C(=O)[C@@H]3CC[C@@H]12	·	-7%[14.2 µM]	·	·	·	·
O=C(NC1CCCC1)c1cccc(Cl)c1	1%	2%[46.1 µM]	16%	0%	24%	12%
Cc1cc(C)cc(OCC(=O)N2N=C(c3cccnc3)CC2(O)C(F)(F)F)c1 (stereo unspecified)	-13%	?	36%	2%	?	-20%
CN(C)CCCNC(=O)/C(=C/c1ccc(-c2ccc([N+](=O)[O-])cc2)o1)NC(=O)c1ccccc1	·	·	-6%	0%	-27%	?
CCOc1ccc(N2C(=O)CC(Sc3ncccn3)C2=O)cc1 (stereo unspecified)	4%	-4%	-19%	?	10%	13%
Cc1c(NC(=O)c2ccco2)cccc1-c1nc2cccnc2s1	·	·	-6%	20µM*	-21%	-28%
CC(C)CCNC(=O)c1cc2cc(S(=O)(=O)N3CCCCC3)ccc2n1C	?	·	·	4%	-15%	·
CCOc1ccc(C2C(=O)N(C3CCCCCC3)CC(=O)N2Cc2ccc(C)cc2)cc1OC (stereo unspecified)	?	·	·	12%	-14%	·
O=C(CN1CC[C@@]2(O)CCCC[C@H]2[C@@H]1c1ccc(F)cc1)NCc1ccco1	1%[46.1 µM]	?	54%	40µM*	-9%	11%

From PubChem BioAssay
